{
  "source": "the supplement of paper PMC8728848",
  "test_in_all_cases": "glycan array binding signal (z-score within array); higher = stronger binding",
  "conditions_in_all_cases": "glycan notation: IUPAC condensed, linker removed",
  "key": {"[1]": {"system": "Fuc(a1-2)[GalNAc(a1-3)]Gal(b1-4)GlcNAc(b1-3)Gal(b1-4)GlcNAc", "summary_of_the_method": "(§1)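 From the Consortium for Functional Glycomics database, 3228 arrays were curated, keeping only those whose protein sequence was available. Binding is given as a within-array Z-score averaged across arrays sharing a protein sequence and across linkers. Negative Z-scores can be read as non-binding.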"}, "[2]": {"system": "Fuc(a1-2)[GalNAc(a1-4)]Gal(b1-4)GlcNAc", "summary_of_the_method": "as §1"}, "[3]": {"system": "Fuc(a1-3)[Gal(b1-4)]GlcNAc(b1-2)Man(a1-3)[Fuc(a1-3)[Gal(b1-4)]GlcNAc(b1-2)Man(a1-6)]Man(b1-4)GlcNAc(b1-4)GlcNAc", "summary_of_the_method": "as §1"}, "[4]": {"system": "Fuc(a1-3)[Gal(b1-4)]GlcNAc(b1-3)Gal(b1-3)[Fuc(a1-4)]GlcNAc", "summary_of_the_method": "as §1"}, "[5]": {"system": "Fuc(a1-3)[Gal3S(b1-4)]GlcNAc", "summary_of_the_method": "as §1"}, "[6]": {"system": "Fuc(a1-3)[Neu5Ac(a2-3)]Gal(b1-4)GlcNAc(b1-3)GalNAc", "summary_of_the_method": "as §1"}, "[7]": {"system": "Fuc(a1-2)[GalNAc(a1-3)]Gal(b1-4)GlcNAc", "summary_of_the_method": "as §1"}, "[8]": {"system": "Fuc(a1-2)[GalNAc(a1-3)]Gal(b1-4)[Fuc(a1-3)]GlcNAc(b1-3)GalNAc", "summary_of_the_method": "as §1"}, "[9]": {"system": "Fuc(a1-3)[Gal3S(b1-4)]GlcNAc6S", "summary_of_the_method": "as §1"}, "Fuc(a1-3)GlcNAc": {"system": "Fuc(a1-3)GlcNAc", "summary_of_the_method": "as §1"}, "[10]": {"system": "Fuc(a1-3)[Gal(b1-4)]Glc6S", "summary_of_the_method": "as §1"}, "[11]": {"system": "Fuc(a1-2)[GalNAc(a1-3)]Gal(b1-4)GlcNAc(b1-3)GalNAc", "summary_of_the_method": "as §1"}, "[12]": {"system": "Fuc(a1-2)[GalNAc(a1-3)]Gal(b1-4)GlcNAc(b1-6)GalNAc", "summary_of_the_method": "as §1"}, "[13]": {"system": "Fuc(a1-2)[GalNAc(b1-3)]Gal", "summary_of_the_method": "as §1"}, "[14]": {"system": "Fuc(a1-3)[Gal(b1-4)]GlcNAc(b1-6)[Gal(b1-3)GlcNAc(b1-3)]Gal(b1-4)Glc", "summary_of_the_method": "as §1"}, "[15]": {"system": "Fuc(a1-3)[Gal(b1-4)]GlcNAc(b1-3)Gal(b1-4)[Fuc(a1-3)]GlcNAc(b1-3)Gal(b1-4)[Fuc(a1-3)]GlcNAc", "summary_of_the_method": "as §1"}, "[16]": {"system": "Fuc(a1-3)[Gal(b1-4)]GlcNAc(b1-3)GalNAc", "summary_of_the_method": "as §1"}, "[17]": {"system": "Fuc(a1-3)[GalNAc(b1-4)]GlcNAc", "summary_of_the_method": "as §1"}, "[18]": {"system": "Fuc(a1-3)[Gal(b1-4)]GlcNAc(b1-2)Man", "summary_of_the_method": "as §1"}, "[19]": {"system": "Fuc(a1-2)[GalNAc(a1-3)]Gal", "summary_of_the_method": "as §1"}},
  "note": "About 410 targets per protein were measured; listed, in parts, are those with the strongest signals and a random draw of the rest.",
  "data": [
    {"substance": "Epa22", "values": [
      {"measurement": "glycan array binding signal (z-score)", "setting": "[1]", "result": 0.068}
    ]},
    {"substance": "SpGH101 (Streptococcus pneumoniae), Q8DR60", "values": [
      {"measurement": "glycan array binding signal (z-score)", "setting": "[2]", "result": -0.12},
      {"measurement": "glycan array binding signal (z-score)", "setting": "[3]", "result": -0.202},
      {"measurement": "glycan array binding signal (z-score)", "setting": "[4]", "result": -0.148},
      {"measurement": "glycan array binding signal (z-score)", "setting": "[5]", "result": -0.161},
      {"measurement": "glycan array binding signal (z-score)", "setting": "[6]", "result": 0.764}
    ]},
    {"substance": "AgI/II Vhelical-GFP (Streptococcus mutans)", "values": [
      {"measurement": "glycan array binding signal (z-score)", "setting": "[7]", "result": -0.146},
      {"measurement": "glycan array binding signal (z-score)", "setting": "[8]", "result": 2.49},
      {"measurement": "glycan array binding signal (z-score)", "setting": "[2]", "result": 2.31},
      {"measurement": "glycan array binding signal (z-score)", "setting": "[9]", "result": -0.111}
    ]},
    {"substance": "BambL (Burhholderia ambifaria), Q0B4G1", "values": [
      {"measurement": "glycan array binding signal (z-score)", "setting": "Fuc(a1-3)GlcNAc", "result": 7.79},
      {"measurement": "glycan array binding signal (z-score)", "setting": "[10]", "result": -0.021},
      {"measurement": "glycan array binding signal (z-score)", "setting": "[4]", "result": 1.03}
    ]},
    {"substance": "LcI (Legionella pneumophila)", "values": [
      {"measurement": "glycan array binding signal (z-score)", "setting": "[11]", "result": 0.164},
      {"measurement": "glycan array binding signal (z-score)", "setting": "[12]", "result": 2.06},
      {"measurement": "glycan array binding signal (z-score)", "setting": "[3]", "result": 0.959}
    ]},
    {"substance": "SiiE (Salmonella typhimurium), A0A0H3NVH0", "values": [
      {"measurement": "glycan array binding signal (z-score)", "setting": "[13]", "result": 1},
      {"measurement": "glycan array binding signal (z-score)", "setting": "[10]", "result": 1.25},
      {"measurement": "glycan array binding signal (z-score)", "setting": "[14]", "result": 1.13}
    ]},
    {"substance": "Actinohivin (Actinomycete K97)", "values": [
      {"measurement": "glycan array binding signal (z-score)", "setting": "[15]", "result": -0.173},
      {"measurement": "glycan array binding signal (z-score)", "setting": "[16]", "result": -0.169},
      {"measurement": "glycan array binding signal (z-score)", "setting": "[17]", "result": -0.17}
    ]},
    {"substance": "Wza (Escherichia coli), P0A930", "values": [
      {"measurement": "glycan array binding signal (z-score)", "setting": "[18]", "result": 0.907},
      {"measurement": "glycan array binding signal (z-score)", "setting": "[5]", "result": -1.1},
      {"measurement": "glycan array binding signal (z-score)", "setting": "[17]", "result": -1.12}
    ]},
    {"substance": "AgI/IIC123-GFP (Streptococcus mutans)", "values": [
      {"measurement": "glycan array binding signal (z-score)", "setting": "[12]", "result": 2.18},
      {"measurement": "glycan array binding signal (z-score)", "setting": "[8]", "result": 4.84},
      {"measurement": "glycan array binding signal (z-score)", "setting": "[10]", "result": -0.357},
      {"measurement": "glycan array binding signal (z-score)", "setting": "[9]", "result": -0.143}
    ]},
    {"substance": "GspB (Streptococcus gordonii), Q939N5", "values": [
      {"measurement": "glycan array binding signal (z-score)", "setting": "[19]", "result": -0.616}
    ]}
  ]
}
